Results from the supplement of paper PMC3334620.
Whole data set: some 33,000 sequences, median “E-score (-0.5 to 0.5)” near -0.016, cut for the highest 2% near 0.31. Shown is part of a subset that was picked to be rich in the highest values.

Target: Cst6 (UniProt P40535)
Assay: PBM E-score (8-mer binding enrichment) (E-score (-0.5 to 0.5)); higher = stronger / more preferred TF binding
Conditions: protein concentration: 200 nM; construct: GST-DNA-binding domain
How it was run: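 Bound GST-tagged yeast transcription factors, applied at about 100-200 nM to double-stranded universal all-10-mer Agilent arrays, were detected with fluorescent anti-GST. Scans were normalised with masliner. A modified Wilcoxon-Mann-Whitney statistic, the E-score, was assigned to each ungapped eight-base word pooled with its reverse complement by the Universal PBM Analysis Suite.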

Chain of UniProt P40535 (P40535 whole entry): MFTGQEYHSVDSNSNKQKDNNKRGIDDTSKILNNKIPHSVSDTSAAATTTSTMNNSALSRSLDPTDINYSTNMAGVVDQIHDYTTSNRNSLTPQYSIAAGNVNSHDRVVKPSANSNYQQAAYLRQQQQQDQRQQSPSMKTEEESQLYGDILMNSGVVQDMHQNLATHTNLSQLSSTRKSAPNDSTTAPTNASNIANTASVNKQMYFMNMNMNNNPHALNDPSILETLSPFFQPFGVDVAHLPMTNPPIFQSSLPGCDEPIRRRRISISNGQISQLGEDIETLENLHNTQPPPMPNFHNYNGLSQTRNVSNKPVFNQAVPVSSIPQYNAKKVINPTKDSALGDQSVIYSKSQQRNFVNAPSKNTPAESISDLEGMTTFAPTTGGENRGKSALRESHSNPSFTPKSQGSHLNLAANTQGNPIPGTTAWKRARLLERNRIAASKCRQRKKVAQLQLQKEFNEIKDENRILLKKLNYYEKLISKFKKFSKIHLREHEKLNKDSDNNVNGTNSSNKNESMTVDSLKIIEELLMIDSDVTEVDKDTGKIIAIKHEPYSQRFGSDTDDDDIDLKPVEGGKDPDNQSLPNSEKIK

Sequence	PBM E-score
TATGATCA	0.207
CACGTGCG	-0.038
GGCAGGCC	-0.332
AGGTCATG	0.221
CATTTGTC	0.0906
ATAGCCAA	0.0258
AGGTGACG	0.452
ACGCAATG	0.24
ACACGGCG	0.394
GGAAGTCA	-0.14
GCACACTA	-0.138
AGATATCA	0.198
AACGTATA	0.215
AGATGTAA	0.27
ACGTCGAG	-0.115
ACGTAAAC	0.31
TGACATCA	0.496
AACTAATA	0.336
ATCGTCAC	0.401
CAGCCCAC	-0.191
ATAACGTA	0.398
ATGACGAA	0.472
AGCCAAAG	-0.114
ATTTCGGG	0.0105
ACGTAAGT	0.422

Sequence	PBM E-score
CCGCAGGA	-0.234
CGTCTCGA	0.143
TGACGTCA	0.5
CCGCGCGG	0.382
ACCTCAGT	0.013
GTCTAGAA	-0.0503
ATATAAAG	0.17
AGGGGTTC	-0.327
CATTGCGC	0.0683
ATCGGAGA	-0.197
CAGCGGTA	0.0522
ACCGTAAC	-0.0255
AACGTCTG	0.0755
ACTTAACT	0.0697
TCGGCGCA	0.071
GCGTAAAA	0.0958
AGTCATTC	0.0571
ATAATAAA	0.325
ACTCATTG	-0.129
CGATGAAC	-0.0118
CATAGAGG	-0.0937
AAATTAGT	0.29
TAGTGACA	0.338
GCAGCCCC	-0.349
ATCTATCA	0.128

Sequence	PBM E-score
GGCGTAAC	-0.0656
CTGAGGTA	0.0121
GGTCACAC	-0.0298
CGCACGGA	0.154
AATCCCTC	-0.0193
GAGTTTCC	-0.137
GCAGCCGA	-0.053
AGGGCATC	-0.0843
CACCGCAG	-0.116
AAAGGCAC	0.189
CTCAAAAC	0.175
GGCCGCTA	-0.232
CAATAAGA	0.181
AATACGCC	0.104
ACATGTCA	0.275
AACTTCCA	-0.178
ACGTAACT	0.413
CACGAAAA	0.247
ACTCATAG	0.152
CCACGTCC	-0.214
CTCATCAC	0.146
ACGCTGCT	-0.22
CCGACGTA	0.0226
CGGCAACG	0.0207
ATCATATA	0.299

Sequence	PBM E-score
CCTCATCG	0.00595
CTCATCCA	0.0578
AAGTGAGA	0.00703
ATACCACG	0.128
ATGACGTG	0.491
AATTATTC	0.219
ACGTCACG	0.49
AAGTCACG	0.0378
CTCCGCAC	-0.0765
ACTAATTA	0.351
ATATAACG	0.267
AATGTAAA	0.258
CTATATAC	0.338
ATTTCACG	-0.00077
ATGGAAAT	0.122
AAAGGCCA	-0.109
CAGTCACC	-0.113
CAAGTCTC	-0.247
ATTGAGCG	-0.0477
ATGCCGTG	0.283
AGGAGAAG	-0.154
GAATGTCA	0.206
GAGGGCTA	-0.27
CATAAGCA	-0.0945
TCACGGCA	0.224

Sequence	PBM E-score
CGTGGTGC	-0.177
ATCCCGAA	0.00888
ATCTGCTG	0.0566
GCGTAAGC	0.0902
AATCACCC	-0.00614
AATTTTAA	0.25
TCGTAACA	0.129
CCACGGCC	-0.0591
CAAGGCTC	-0.227
GAGATTAA	0.0823
CGCCGTGA	0.221
CTAGCTAG	-0.074
AGGATACC	-0.251
GTCACTTA	0.331
AATTCAAA	0.23
CCATTACC	-0.00808
TGAACCAA	0.184
CGAGGACG	-0.269
CCTGGGGA	-0.402
CAACGTCG	0.0638
ACGATGAT	0.206
AAACAAAA	0.219
ACGGTAAA	0.129
ACATCTGC	-0.0513
GCGGAAAA	0.17

Sequence	PBM E-score
CGATTGAG	-0.0697
CTCACGGC	0.105
GGAGGCCA	-0.314
AAGCCGTA	0.173
CTTATGAC	0.368
TATGTCAA	0.378
AAGAATTG	0.182
AATATGAG	0.132
ATGTCACA	0.375
CATGAGAG	0.0742
AATAATGT	0.181
CCATATAA	0.105
CTGACATA	0.324
AGTATATG	0.111
CGTAATAC	0.366
ATTACATG	0.245
CGACAGAG	-0.315
CGTGACAA	0.108
ATCACGTC	0.286
ACGCTGGC	-0.207
GTCACTCA	0.315
AAGATGTA	0.169
GTGCAGAA	0.0789
GGGCTCAA	-0.174
GAGGTGAC	0.407

Sequence	PBM E-score
AACAAGTT	0.0438
AAGGTAGC	-0.198
CAAGGCGG	0.00218
CATGAAAG	0.082
CCTTCTCG	-0.264
GTGATGAA	0.154
GGCGTCAC	0.431
ATTGATAC	0.154
AATGATGG	0.186
CTCATACA	0.116
CACGTATG	0.204
GTGATAAA	0.201
AAAGCCCA	6e-05
ACTCGTCT	-0.018
AAGCCTGT	-0.0963
CGTAATAA	0.325
ATAATTTA	0.304
GAGCCTGC	-0.173
CTATTTAA	-0.0505
ACATCAGT	0.218
ACTATTAC	0.201
CTCCTAGA	-0.09
ACGAAACT	0.0946
AGTTACGC	0.0936
AGCGTCAT	0.423

Sequence	PBM E-score
CAGGGCCC	-0.335
ATGAGCCG	0.0382
ACGGCAAG	0.0822
AGTATGAA	0.0821
CGTCACCA	0.484
ATACGTTC	0.0426
CAGATGAC	0.383
ATTCCCGG	0.041
GGCATACA	-0.102
AGCCTCGC	-0.0857
GTGATGGA	0.0419
GCGTCAGC	0.15
AGCGCGTA	0.177
CATCATGC	0.362
AGGACGTG	-0.088
AAAAAAAG	0.211
GACATCAC	0.431
ACTACGTA	0.343
CAGCGTCA	0.279
GAGTTTTA	0.122
CAACACGG	0.0445
CAGAACGG	-0.0224
AATCATGT	0.139
CCGGCACG	-0.1
CACCGTTC	-0.0919

Sequence	PBM E-score
CATATAAA	0.236
GGGTTAAA	-0.06
ATCATTAA	0.28
TCCTAGCA	-0.162
CTTGCAGA	-0.138
GGGATGTA	-0.0844
AGCGTCAC	0.332
AGGGTGAC	0.345
ATACGGTG	0.104
AAGTGACG	0.45
AATGATCT	0.215
CAATATCA	0.126
GATGATCA	0.171
AATCATCA	0.308
AATATGAC	0.35
ATTTTTTA	0.325
TAACTGTA	0.032
ACGACGAA	0.0916
AGGTCACC	0.0958
